# The panel holds about 83,000 compounds, 20% with a hit somewhere; the sample as a whole holds those more often.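 Treatment: one concentration, 48 hours, 96-well format. Scoring: percent growth, with anything below 10 considered active.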 Calls of active or inactive are those of the source.
# Tested on: HL-60(TB) leukemia
# Test: NCI-60 one-dose screen, 48 h (100 = growth as untreated, 0 = no growth, -100 = all killed)
# Details: 10 µM unless noted
row,Structure (SMILES),growth
1,CCOC(=O)c1c(C)nc2ccccc2c1/C=C/c1ccc(OC)cc1,83.3% (inactive)
2,COC1=CC(c2ccc[nH]2)=N/C1=C\c1[nH]c(C)c(CC(=O)OCc2ccccc2)c1CCC(=O)OCc1ccccc1,-31.1% (active)
3,COCCCNS(=O)(=O)c1ncnc2nc[nH]c12,82.2% (inactive)
4,O=c1[nH]c(=S)[nH]c2nc[nH]c12,87% (inactive)
5,CS(=O)(=O)c1ccc(C(=O)N/N=C/c2cccc3ccccc23)cc1,37.5% (inactive)
6,COc1ccc(C[C@H](N)C(=O)N[C@@H]2[C@@H](CO)OC(n3cnc4c(N(C)C)ncnc43)[C@@H]2O)cc1 (stereo not given in full),-29.9% (active)
7,C#C[C@@]1(O)[C@@H](CO)O[C@@H](n2cnc3c(-c4ccccc4)ncnc32)[C@@H]1O,102% (inactive)
8,CCCS(=O)(=O)Nc1cccc(Nc2ncnc3cc(NC(=O)CCl)ccc23)c1Cl,-35.5% (active)
9,O=C1C=CC2(NN=C(c3ccccc3)N2c2cccc(Cl)c2)C(Cl)=C1 (stereo not given),33% (inactive)
10,CNC(=O)c1cc(Oc2ccc3c(c2)sc2nc(-c4ccc(N)cc4)cn23)ccn1,2.04% (active)
11,CCCCCCCCCCCCCCCC[N+]1(C)CCOCC1,-59.5% (active)
12,C[C@@H]1C[C@@H]([C@@H](CC2CC(=O)NC(=O)C2)OC(=O)CC(=O)c2ccccc2)C(=O)[C@@H](C)C1,13% (inactive)
13,Cc1cc(N(CCCNc2ccnc3cc(Cl)ccc23)Cc2ccccn2)nc(N2CCOCC2)n1,102% (inactive)
14,CSc1nc(N)c2[nH]c(-c3cc4ccccc4[nH]c3=O)nc2n1,88.8% (inactive)
15,O=C(O)c1ccc(-c2ccc(/C=N/Nc3nc(Nc4ccccc4)nc(N4CCCCC4)n3)o2)cc1,66.4% (inactive)
16,O=c1[nH]c(-c2ccccn2)nc2sc3c(c12)CCCCC3,21.8% (inactive)
17,Fc1cc2c(cc1Cl)N(c1ncnc3ccc(-c4cnc5cnccn45)cc13)CC2,-7.92% (active)
18,C=C1C(=O)O[C@H]2[C@H](O)[C@@H](C)CCC/C(C)=C/CC[C@@]3(C)O[C@@H]3C[C@@H]12,92.5% (inactive)
19,O=C(NCCCl)NCCN1c2nc3ccccc3cc2Sc2cc3ccccc3nc21,24.3% (inactive)
20,COc1ccc(CCl)c(C)c1OC,99% (inactive)

row,Structure (SMILES),growth
1,Cc1ccc2cccc(OC(=O)Nc3cccc(C(F)(F)F)c3)c2n1,67% (inactive)
2,CCOC(=O)CC1CSC(N/N=C/c2ccc(F)c(Br)c2)=N1 (stereo not given),93.6% (inactive)
3,Oc1c(Cl)cc(Cl)c2ccc(CN3CCNCC3)nc12,44.1% (inactive)
4,C[C@@H](C[C@H](CCO)c1cc(C(F)(F)F)cc(C(F)(F)F)c1)c1ccc2ccccc2c1,93.5% (inactive)
5,COc1ccc(-c2c(N)n[nH]c2-c2ccc(Cl)cc2O)cc1OC,91.9% (inactive)
6,CN1CCN(Cc2ccc(NC(=O)c3[nH]ncc3Nc3ccnc4ccnn34)cc2)CC1,45.5% (inactive)
7,Nc1nn2cc(-c3ccc(Cl)s3)nc2c2ccccc12,54.7% (inactive)
8,O=C(/C=C\c1ccc(O)cc1)c1ccccc1,71.9% (inactive)
9,CCCCCCCCCCCCCCCCCC[n+]1ccc2c(C)c3c(c(C)c2c1)c1cc(O)ccc1n3CC,30.2% (inactive)
10,N=C1c2nc3n(c2C(=O)c2nc4n(c21)CCCCC4)CCCCC3,103% (inactive)
11,C[C@]12CCc3c(ccc4cc(O)ccc34)[C@@H]1C[C@H](O)[C@@H]2O,132% (inactive)
12,COc1cc2c(cc1C)NC(=O)/C2=C\c1c[nH]c2ccccc12,47.5% (inactive)
13,CC(=O)c1c(OCC#N)ccc2c(C)cc(=O)oc12,81.6% (inactive)
14,CC1(C)OC(=O)C(=Cc2cccc(Br)c2)C(=O)O1,83.4% (inactive)
15,COc1cc(NC(C)CCCN)c2nc(C)ccc2c1Oc1ccc(F)cc1 (stereo not given),87.9% (inactive)
16,COc1cc(-c2nn(-c3cccc(NC(=O)NCCNS(=O)(=O)c4ccc(Cl)cc4)c3)cc2-c2ccncc2)ccc1Cl,1.37% (active)
17,CC(=O)Nc1ccc(-n2cnc3cc(-c4ccc(OCCN5CCCCC5)cc4)ccc32)cc1,98.3% (inactive)
18,O=C1/C(=C/c2c[nH]c(=O)[nH]c2=O)SC(=S)N1Cc1ccccc1,99.3% (inactive)
19,CCC(CCNc1cc(OC)cc2cccnc12)CN1C(=O)c2ccccc2C1=O (stereo not given),107% (inactive)
20,CCOC(=O)[C@@H]1CCCN(S(=O)(=O)c2ccc(S(=O)(=O)N(CC)CC)c(F)c2)C1,81.4% (inactive)

# Source: PubChem BioAssay (NCI)
